Laboratory results taken from PubChem BioAssay (NCATS).
Records with an inconclusive call do not appear. A number with no mark means an inactive call. The call rests on the fitted dose curve; in most records, active means well fitted inhibition curve with a large enough effect; inconclusive means small, poorly fitted or top-dose-only effect; inactive means flat fitted curve, though single readings scatter.

These compounds were tested on Zika virus NS2B-NS3 protease (assay: Primary screen GU AMC qHTS for Zika virus inhibitors (AID 1347154;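 further: 0% = no-inhibitor control and -100% = no-enzyme control; nearly all actives have a fitted effect of over 70% in size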)). Details: Zika NS2B-NS3 unlinked protease, AMC fluorogenic substrate; series mostly up to 54.1 µM; activity change, negative = inhibition: at the top concentration.
Summary of the method: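 Fluorogenic AMC-substrate cleavage by noncovalent NS2B-NS3 protease complex (25 nM, pH 8.0 Tris buffer with Tween 20) followed for 15 minutes at room temperature (~20% conversion). Percent inhibition from ex340/em450 signal change, fitted by 4-parameter Hill equation.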

SMILES	activity change, negative = inhibition [%]
CCCCCOC(=O)Nc1nc(=O)n([C@@H]2O[C@H](C)[C@@H](O)C2O)cc1F (stereo not given in full)	-18.4
COc1cc2ncn(-c3cc(OCc4ccccc4S(C)(=O)=O)c(C#N)s3)c2cc1OC	-4.41
CN1N=C(N)c2cn([C@@H]3O[C@H](COP(=O)(O)O)[C@@H](O)[C@@H]3O)c3ncnc1c23	-6.6
CC(C)(CO)[C@@H](O)C(=O)NCCC(=O)O	10.2
CN1CCN2c3ncccc3Cc3ccccc3C2C1 (stereo not given)	-5.52
CNC(=O)c1cc(COc2nnc(Nc3ccc(Cl)cc3)c3ccoc23)ccn1	3.19
O=C(O)C1=CC(O)C(O)[C@H](O)C1 (stereo not given in full)	3.21
Cc1nc(NC(=O)N2CCC[C@@H]2C(N)=O)sc1-c1csc(C(C)(C)C)n1	0.125
CN1C(=O)C[C@H](C(=O)N[C@@H](Cc2cnc[nH]2)C(=O)N2CCC[C@@H]2C(N)=O)NC1=O	1.52
O=C(c1ccc(F)c(F)c1Nc1ccc(I)cc1F)N1CC(O)([C@H]2CCCCN2)C1	17.6
CC(C)c1c(C(=O)Nc2ccccc2)c(-c2ccccc2)c(-c2ccc(F)cc2)n1CC[C@H](O)C[C@@H](O)CC(=O)O	-1.98
CC(C)C[C@@H](C(=O)N[C@H](C(=O)OC1CCCC1)c1ccccc1)[C@H](O)C(=O)NO	-15.4
COc1cc2nc(-c3cc(F)ccc3O)nc(N[C@@H]3CNC[C@@H]3C(C)(C)O)c2cc1OC	13.9
CCCCC(C=O)NC(=O)C(CC(C)C)NC(=O)OCc1ccccc1 (stereo not given)	10.2
O=C1C(CCC(O)c2ccc(F)cc2)C(c2ccc(O)cc2)N1c1ccc(F)cc1 (stereo not given)	-2.64
